According to the supplement of paper PMC12350171:
Structures can show the parent of a compound that is named as a salt. Unmarked numbers belong to inactive results.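 The calls were made as follows: active = AUC significantly below DMSO controls by Student t-fit with adjusted P under 0.01; inactive = not significantly reduced.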

Test system: Haemophilus parainfluenzae
Test: growth AUC normalised to DMSO control (fraction of control); higher = less growth inhibition, active = hit call of the paper
Details: 20 µM
Procedure, shortened: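 Pathogens were passaged twice under anaerobic conditions, then inoculated into pre-reduced mGAM plates at a starting OD578 of 0.01, with compound at 20 μM and 1% DMSO, and sealed with breathable membranes. For Haemophilus parainfluenzae, the medium was supplemented with hemin and NAD. OD578 was read every hour for 24 h in three biological replicates. Growth-curve AUC was calculated by the trapezoidal rule up to the exponential-to-stationary transition and normalised to DMSO controls on the same plate.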

SMILES	growth AUC normalised to DMSO control
CNCCCC1c2ccccc2C=Cc2ccccc21 [Protriptyline hydrochloride]	0.977
O=C(c1ccc(OCCN2CCCCC2)cc1)c1c(-c2ccc(O)cc2)sc2cc(O)ccc12 [Raloxifene hydrochloride]	0.974
CC(C)(S)C(N)C(=O)O (racemic) [D,L-Penicillamine]	0.981
N[C@@H]1CONC1=O [D-cycloserine]	1.04
CN(C(=O)CN(CCO)CC(=O)N(C)C(C)(C)Cc1ccccc1)C(C)(C)Cc1ccccc1 [Oxethazaine]	0.737
Fc1ccc(C(c2ccc(F)cc2)N2CCN(C/C=C/c3ccccc3)CC2)cc1 [Flunarizine dihydrochloride]	0.97
CC(=O)Oc1cc(C(C)C)c(OCCN(C)C)cc1C [Moxisylyte hydrochoride]	0.995
O=C(O)c1cc(=O)c2c(OCC(O)COc3cccc4oc(C(=O)O)cc(=O)c34)cccc2o1 [Cromolyn disodium salt]	1.01
Cc1ccc(Cl)c(Nc2ccccc2C(=O)O)c1Cl [Meclofenamic acid sodium salt monohydrate]	0.94
OC(Cn1cncn1)(Cn1cncn1)c1ccc(F)cc1F [Fluconazole]	1.07
OCCN1CCN(CCCN2c3ccccc3Sc3ccc(C(F)(F)F)cc32)CC1 [Fluphenazine dihydrochloride]	0.999
CC(=O)Oc1cc(C(F)(F)F)ccc1C(=O)O [Triflusal]	0.819
